Inhibition data for 99 molecules are collected here from PubChem BioAssay AID1578 (Sanford-Burnham Center for Chemical Genomics, 2009).

One may read the inhibition as the relative decrease from the control value, in per cent.

In all, about 290,000 compounds went through this assay and about 3,000 (1%) were called active. Rule as the data show it: active = inhibition mostly above about 36% (no sharp cut-off); inactive = mostly below about 34%. The sample as a whole holds a higher share of actives than the screen did.

The experiment can be described thus: inhibition of NOD1-driven NF-kB reporter – cell-based, luminescence, uHTS, primary screen (AID 1578).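 Also: HEK-293T reporter cells stimulated with the NOD1 agonist gamma-tri-DAP.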 Conditions: NOD1-driven NF-kB luciferase reporter cells, at 4 µM, stronger effect = higher value. (In general: A reporter such as luciferase makes a cellular process visible.)
Consider `CCOc1ccc(CN2CCC(Cc3ccccc3)CC2)cc1`, for which the inhibition is -22.4% (inactive).
Take `C/C(=N\NC(=O)c1ccncc1)c1ccc(NC(=O)c2ccc(Cl)cc2)cc1`: the inhibition was 7% (inactive).
Next, `COc1ccc(-c2cc(-c3ccccc3)c(C#N)c(S(C)(=O)=O)n2)cc1`: 19.6% (inactive).
In the case of `c1ccc(CCn2cnc3ccccc32)cc1`, the inhibition was -43.2% (inactive).
Take `N#Cc1ccccc1NC(=O)c1ccc2c(Cl)c3c(nc2c1)CCCC3`: the inhibition was 66.5% (active).
`CC(C)n1c(=O)n(CC(=O)NCC2CCCO2)c(=O)c2c3c(sc21)COC(C)(C)C3` (centres undefined): the inhibition was -14% (inactive).
For the molecule `CCC1Oc2ccc(C)cc2N(CC(=O)NCCN2CCOCC2)C1=O` (centres undefined), the inhibition was -21% (inactive).
As for `Cc1ccc(CSc2nn3c(=O)c(C)nnc3s2)cc1`, the inhibition is -32.1% (inactive).
Next, `CC(=O)N1CCc2cc(S(=O)(=O)Nc3ccc(C)cc3)ccc21`: 0% (inactive).
In the case of `COc1cc(OC)c(NC2c3ccccc3C(=O)N2c2cc(C)ccn2)cc1Cl` (centres undefined), the inhibition is -37.7% (inactive).
Turning to `CC(C)Oc1ccccc1/C=N/NC(=O)c1ccccc1Cl`, the inhibition was 0.5% (inactive).
Under `CCCCN(C)Cc1cc(=O)oc2ccc3ccccc3c12` stands -5.4% (inactive); under `COc1ccc(/C=C/C(=O)c2ccc(NC3=NCCCS3)cc2)cc1OC`, 44.3% (active); under `Cc1cc(O)c(C(=O)/C=C/c2ccc(C(C)C)cc2)c(=O)o1`, 5.9% (inactive).
As to `O=C(Nc1ccccc1)c1ccc(CN2CCc3ccccc3C2)cc1`, the inhibition is 37.2% (inactive).
`O=C1CCc2cc(S(=O)(=O)N3CCN(c4cccc(C(F)(F)F)c4)CC3)ccc2N1`: the inhibition is -6.5% (inactive).
`COc1ccc(N2CCN(C(c3ccccc3OC)c3nnnn3C3CCCC3)CC2)cc1` (centres undefined): the inhibition is -19.3% (inactive).
Next, `C/C(N)=C(/C#N)C(=O)COC(=O)c1cccc(O)c1`: -29.6% (inactive).
Regarding `COc1ccc(NC(=O)C2=CC(c3ccco3)=NS(=O)(=O)N2C)cc1OC`, the inhibition is -21.6% (inactive).
In the case of `CSc1ccc(OC2CCCCC2NS(=O)(=O)c2ccccc2)cc1` (centres undefined), the inhibition was -17% (inactive).
As to `O=C(NCCCCc1ccccc1)Nc1cccc(F)c1`, the inhibition was -18.4% (inactive).
On to `CC1CCCCN1CCNC(=O)c1ccc2c(c1)N(Cc1ccccc1F)C(=O)c1ccccc1S2=O` (centres undefined), for which the inhibition is -12.3% (inactive).
Turning to `COc1cc(OC)cc(-n2nnnc2SCC(=O)Nc2nc3c(s2)CCCC3)c1`, the inhibition is -3.7% (inactive).
As for `c1ccc(CSc2nnc(Cc3ccccn3)o2)cc1`, the inhibition was -32.5% (inactive).
Under `O=C(O)c1ccc(-c2cccc([N+](=O)[O-])c2)o1` stands 9.4% (inactive); under `Cc1ccc2c(c1)Oc1ccc([N+](=O)[O-])cc1C(=O)N2`, -16.6% (inactive).
In the case of `CCCCn1c(SCC(=O)Nc2cc(C(F)(F)F)ccc2Cl)nnc1C(CC)N(C)C` (centres undefined), the inhibition is -47.6% (inactive).
Next, `COC(=O)c1cc(OC)c(OC)cc1NC(=O)Cc1ccccc1[N+](=O)[O-]`: 53.2% (inactive); `CC(=O)c1cccc(NC(=O)CNC(=O)Cc2ccccc2)c1`: 19.8% (inactive); `COc1cccc2c1OC1(C)CC2/C(=C(\C)O)C(=O)N1` (centres undefined): -20.8% (inactive).
Consider `O=C(N/N=C/c1ccc([N+](=O)[O-])cc1)c1cccc(N2CCCC2=O)c1`, for which the inhibition was -9.3% (inactive).
Under `CCCC(C)NC(=O)c1cc(Cl)ccc1OC` (centres undefined) stands -0.3% (inactive); under `Cc1cccc(-n2ncc3c2CCCC3NC(=O)C2CCOCC2)c1C` (centres undefined), 9.8% (inactive).
Next, `COc1ccc2nc(C)cc(N3CC(C)OC(C)C3)c2c1` (centres undefined): 8.1% (inactive).
For the molecule `Cc1ccc(C)c(CN2CCC(CNC(=O)Nc3cccc(Cl)c3C)CC2)c1`, the inhibition was 2.1% (inactive).
Turning to `c1ccc(C2=NNC(=NC3CC3)SC2)cc1`, the inhibition is 59.6% (inactive).
Regarding `Cc1c(Cl)cccc1NC(=O)Nc1ccccc1C(N)=O`, the inhibition was -30% (inactive).
Under `CCOc1ccc(NS(=O)(=O)c2ccc(NS(=O)(=O)c3cccs3)cc2)cc1` stands -17.3% (inactive); under `O=C(NC1CCCCC1)c1ccc(S(=O)(=O)c2ccccc2)cc1`, 18% (inactive); under `Cc1ccc(C(C)NC(=S)NCc2ccc(F)cc2)cc1C` (centres undefined), -16.4% (inactive).
As to `Cc1cc(NC(=O)CSc2nccn2C)n(-c2ccccc2)n1`, the inhibition is -0.5% (inactive).
As to `CCOC(=O)N1CCN(C(=O)c2ccc3c(c2)N(Cc2ccc(C)cc2)CCS3)CC1`, the inhibition was 45.5% (inactive).
Regarding `C=CCC(O)(CCN1CCCCC1)c1ccccc1` (centres undefined), the inhibition is -19.4% (inactive).
Turning to `Cc1cc(-n2c(C)cc(C(=O)CCl)c2C)no1`, the inhibition is 46.4% (active).
As to `O=C(O)C1Nc2c(cccc2C(F)(F)F)C2C=CCC12` (centres undefined), the inhibition was -8.8% (inactive).
Under `CCOC(=O)C(CCCOc1ccccc1)C(=O)OCC` stands 10.5% (inactive); under `CC(=O)c1ccccc1C(=O)NCc1cccnc1`, -9.2% (inactive); under `O=C(OCCN1CCCCC1)c1ccc(Cl)cc1`, -7.2% (inactive).
Regarding `O=C(Nc1nc2c(F)cc(F)cc2s1)c1ccco1`, the inhibition was -3.5% (inactive).
Regarding `O=C(Nc1ccccc1)Nc1cc([N+](=O)[O-])ccc1F`, the inhibition is -17.9% (inactive).
Take `Cc1ccc(OCCCn2cc(C#N)c3ccccc32)cc1`: the inhibition was 26.6% (inactive).
With `CN1CCN(C(=S)SCC(=O)Nc2nc(-c3ccccc3)c(-c3ccccc3)o2)CC1`, the inhibition was -3.5% (inactive).
With `CCCSc1nnc(NC(=O)c2nc(SC)ncc2Cl)s1`, the inhibition is -10.4% (inactive).
Next, `COc1ccc(-c2nc(C)ncc2-c2ccc(Cl)cc2)c(O)c1`: 5.6% (inactive).
Consider `O=C(O)c1cccc(C(=O)c2cccc(C(=O)O)c2)c1`, for which the inhibition was -26.4% (inactive).
Take `Cc1ccc(C(=O)NCc2nnc(SCC(=O)NC(C)c3ccccc3)n2C)cc1` (centres undefined): the inhibition was -35.4% (inactive).
As for `Cc1cccc2sc(N(CCCN(C)C)C(=O)c3ccc(S(=O)(=O)N4CCc5ccccc5C4)cc3)nc12`, the inhibition was 13% (inactive).
Under `Cc1cc(/C=C2\NC(=S)NC2=O)c(C)n1-c1cccnc1` stands -14.7% (inactive); under `CCOC(=O)C(=O)N1CCN(c2nc(-c3ccc(Cl)cc3)cs2)CC1`, -19.1% (inactive); under `CC1(C)CC(=O)C2=C(C1)Nc1ccccc1N=C2`, 59.6% (active).
Under `COc1cc(S(=O)(=O)NCc2ccccc2)ccc1Br` stands -7.9% (inactive); under `COc1ccc(/C=C/C(O)=C2/C(=O)NC3(C)CC2c2ccccc2O3)c(OC)c1OC` (centres undefined), 69.9% (active); under `CCOC(=O)c1ccc(Nc2c(OCC)c(=O)c2=O)cc1`, 8% (inactive).
Next, `CC(=O)Nc1ccc(NC(=O)/C=C/c2cccc(C(F)(F)F)c2)cc1`: -14.7% (inactive); `CCCCN(Cc1ccccc1)S(=O)(=O)c1c(N)n(C)c(=O)n(C)c1=O`: -10.5% (inactive); `CCCCCC1=NN2C(=O)CC(=O)N=C2S1`: 11.6% (inactive).
As to `O=C(CN1CCCCC1)Nc1ccc(N2CCCCCC2)cc1`, the inhibition was -21% (inactive).
With `C/C(=N\NC(=O)c1cccc2ccccc12)c1cccs1`, the inhibition was -68.3% (inactive).
Next, `Cc1ccc(NC(=O)Cn2nnc3ccccc32)c(C)c1`: -16.7% (inactive); `COc1ccc(NC(=O)Nc2cccc3ccccc23)cc1S(N)(=O)=O`: 25.8% (inactive); `CCc1cc2c(=O)[nH]c(-c3ccccn3)nc2s1`: 112% (active).
For `Cc1ccc(OCCNC(=O)c2ccc3c(c2)OCO3)cc1`, the inhibition is -63.7% (inactive).
Regarding `COc1ccc(C(=O)NNC2=Nc3cccc4cccc2c34)cc1`, the inhibition is 11.1% (inactive).
In the case of `O=C(c1cc(-c2ccccc2)n[nH]1)N1CCc2c([nH]c3ccccc23)C1c1ccccn1` (centres undefined), the inhibition was -14.3% (inactive).
Under `O=C(Nc1nnc(S(=O)(=O)N2CCCCC2)s1)c1ccc(Cl)cc1` stands 37.5% (inactive); under `CC1CCc2nc(NC(=O)CCSc3ccccc3)sc2C1` (centres undefined), -19.7% (inactive).
For the molecule `CC1CC(C)(C)Nc2ccc(N=O)cc21` (centres undefined), the inhibition was 41.9% (active).
With `Brc1ccc2[nH]c3c(N4CCc5ccccc5C4)ncnc3c2c1`, the inhibition was -5.4% (inactive).
As to `COC(=O)c1sccc1NC(=O)CSc1ccccc1NS(=O)(=O)c1ccc(Cl)cc1`, the inhibition is 44.2% (inactive).
`Cc1[nH]nc(SCC(=O)NCc2ccc(Cl)cc2)c1[N+](=O)[O-]`: the inhibition is -33.8% (inactive).
As to `N#Cc1c(-c2ccccc2)cc(-c2ccccc2)nc1SCCC(=O)O`, the inhibition was 3.1% (inactive).
As for `COC(=O)Cc1ccc(NC(=O)c2ccc(C(C)(C)C)cc2)cc1`, the inhibition is 88.2% (active).
Under `Cc1oc2ccc(O)c(CN3CCOCC3)c2c1C(=O)c1ccc(Cl)cc1` stands 27.5% (inactive).
Under `Cc1ccc(C)c(OCC(=O)Nc2ccc(S(=O)(=O)Nc3ncccn3)cc2)c1` stands -12.1% (inactive); under `O=C(NCc1ccccc1)C1CCN(c2nc(-c3ccccc3)nc3c2CCC3)CC1`, 15.8% (inactive).
For the molecule `O=C(NC(=S)Nc1ccccn1)c1ccccc1`, the inhibition was -7.6% (inactive).
Regarding `CCN1C(=O)/C(=C/c2nc3ccccc3c(=O)[nH]2)c2ccccc21`, the inhibition was 21.1% (inactive).
On to `O=C(CCl)Nc1cccc(CP(=O)(c2ccccc2)c2ccccc2)c1`, for which the inhibition was 106% (active).
Under `O=C(Nc1ccccn1)c1ccc(Br)c(S(=O)(=O)N2CCCCC2)c1` stands -25.4% (inactive).
Next, `CN(C)CCNc1ncnc2ccccc12`: -20.6% (inactive); `COc1ccc(CCNC2CC(=O)N(C3CCCCC3)C2=O)cc1OC` (centres undefined): -7.3% (inactive); `CCOCCCNC(=O)c1ccc(N2CC3CC(C2)c2cccc(=O)n2C3)c(NC(=O)Nc2cccc(OC)c2)c1` (centres undefined): -1.7% (inactive).
In the case of `Cc1sc(Cc2nc(O)cs2)nc1-c1ccccc1`, the inhibition was 97.9% (active).
Under `O=C(c1ccc(N2CCN(S(=O)(=O)c3ccccc3)CC2)c([N+](=O)[O-])c1)N1CCOCC1` stands -3.7% (inactive); under `c1ccc(-n2ncc3c(N4CCC5(CC4)OCCO5)ncnc32)cc1`, -67% (inactive); under `CCCCn1c(-c2csc3ccccc23)n[nH]c1=S`, 5.2% (inactive).
As to `CC(=O)N1CCOc2cc(S(=O)(=O)NC(C)c3ccccc3)c(Cl)cc21` (centres undefined), the inhibition is 59.9% (active).
As for `COc1ccccc1N1CCN(C(=O)CCCNC(=O)Cn2cnc3sc(C)c(C)c3c2=O)CC1`, the inhibition is 17.8% (inactive).
Next, `CC(C)(C)Nc1c([N+](=O)[O-])c(=O)sc2ccccc12`: -30.9% (inactive).
